Data on two sequences can be found in paper PMC7862700, “An all-to-all approach to the identification of sequence-specific readers for epigenetic DNA modifications on cytosine”.

Holding throughout (assay): DAPPL (digital affinity profiling via proximity ligation, sequencing); 10 mM Tris-HCl pH 7.5, 50 mM NaCl, 1 mM DTT, 4% glycerol, room temperature, 30 min; GST-TFs on glutathione beads, 16-mer random dsDNA library, 0.1% formaldehyde crosslink after washing; high values mean tight binding
Settings in all cases: protein: recombinant; tags: N-terminal GST; dsDNA, one strand shown

The target in one test is T1, ERG (Homo sapiens, UniProt P11308 1-479).
T1 sequence: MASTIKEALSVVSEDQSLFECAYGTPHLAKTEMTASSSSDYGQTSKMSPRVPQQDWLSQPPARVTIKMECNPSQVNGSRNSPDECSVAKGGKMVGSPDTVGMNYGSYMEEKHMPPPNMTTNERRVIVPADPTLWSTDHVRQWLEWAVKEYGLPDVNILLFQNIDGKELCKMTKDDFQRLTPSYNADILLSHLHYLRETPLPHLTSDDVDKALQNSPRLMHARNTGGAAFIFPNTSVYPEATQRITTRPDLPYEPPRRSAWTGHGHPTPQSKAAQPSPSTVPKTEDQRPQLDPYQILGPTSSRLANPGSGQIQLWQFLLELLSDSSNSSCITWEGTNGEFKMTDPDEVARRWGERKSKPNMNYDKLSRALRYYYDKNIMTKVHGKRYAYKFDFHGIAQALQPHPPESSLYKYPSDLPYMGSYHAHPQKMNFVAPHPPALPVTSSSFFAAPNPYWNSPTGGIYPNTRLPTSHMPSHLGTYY
An outline of the steps:
(§1)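 Binding signal is given per hexamer as its read frequency for a factor divided by its frequency in the tag-only sample. GST-fused human transcription factors were expressed in yeast, captured on glutathione beads, barcoded with DNA and pooled with that sample, then incubated with 200 nmole of a 16-mer random double-stranded DNA library in Tris/NaCl/DTT/glycerol buffer for 30 min at room temperature. The pools were then washed, crosslinked, proximity-ligated, amplified by PCR and sequenced on an Illumina NextSeq500.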

A further test concerns the target SPI1 (Homo sapiens, UniProt P17947 1-270). Summed up: as §1
The target in a further test is ELF4 (Homo sapiens, UniProt Q99607 1-663). An outline of the steps: as §1
A further test has as its target T2, ELK4 (Homo sapiens, UniProt P28324-2 1-405).
T2 sequence: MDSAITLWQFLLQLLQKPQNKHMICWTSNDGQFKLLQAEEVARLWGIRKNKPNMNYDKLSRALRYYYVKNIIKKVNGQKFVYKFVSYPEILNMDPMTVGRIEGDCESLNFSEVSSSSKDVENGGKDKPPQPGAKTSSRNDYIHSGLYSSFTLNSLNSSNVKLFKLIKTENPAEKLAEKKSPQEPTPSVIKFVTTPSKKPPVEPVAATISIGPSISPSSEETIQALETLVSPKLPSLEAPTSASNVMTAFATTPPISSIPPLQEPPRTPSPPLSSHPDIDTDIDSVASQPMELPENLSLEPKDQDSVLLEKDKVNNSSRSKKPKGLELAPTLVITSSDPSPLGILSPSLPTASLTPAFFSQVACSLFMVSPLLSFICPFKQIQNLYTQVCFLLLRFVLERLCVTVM
An outline of the steps: as §1

Another test deals with T3, ERF (Homo sapiens, UniProt P50548 1-548).
T3 sequence: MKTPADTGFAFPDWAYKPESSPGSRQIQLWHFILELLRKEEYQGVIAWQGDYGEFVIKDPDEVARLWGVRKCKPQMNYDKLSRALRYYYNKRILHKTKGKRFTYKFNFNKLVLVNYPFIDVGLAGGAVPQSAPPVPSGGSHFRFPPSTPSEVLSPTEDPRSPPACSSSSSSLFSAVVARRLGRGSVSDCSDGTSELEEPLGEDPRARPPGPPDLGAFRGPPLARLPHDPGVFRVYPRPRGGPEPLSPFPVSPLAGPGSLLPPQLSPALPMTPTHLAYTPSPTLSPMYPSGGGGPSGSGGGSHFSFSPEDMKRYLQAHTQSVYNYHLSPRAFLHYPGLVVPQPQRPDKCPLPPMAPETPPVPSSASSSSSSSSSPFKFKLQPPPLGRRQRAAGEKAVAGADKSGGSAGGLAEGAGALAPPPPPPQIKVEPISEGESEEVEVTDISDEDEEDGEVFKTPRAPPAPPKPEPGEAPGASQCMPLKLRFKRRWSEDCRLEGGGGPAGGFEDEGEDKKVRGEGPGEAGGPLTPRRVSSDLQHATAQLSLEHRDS
An outline of the steps: as §1

The target of a further test is T4, ETV2 (Homo sapiens, UniProt O00321 1-342).
T4 sequence: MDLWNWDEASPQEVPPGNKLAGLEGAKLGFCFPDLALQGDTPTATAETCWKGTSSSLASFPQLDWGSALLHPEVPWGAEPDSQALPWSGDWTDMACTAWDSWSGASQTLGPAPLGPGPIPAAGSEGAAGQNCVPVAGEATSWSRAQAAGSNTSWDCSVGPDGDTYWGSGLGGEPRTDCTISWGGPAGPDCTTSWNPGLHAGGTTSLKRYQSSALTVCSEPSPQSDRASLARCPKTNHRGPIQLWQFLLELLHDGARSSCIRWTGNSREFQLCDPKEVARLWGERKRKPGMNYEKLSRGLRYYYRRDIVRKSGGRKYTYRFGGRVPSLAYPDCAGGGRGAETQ
An outline of the steps: as §1

A further test deals with T5, ELF3 (Homo sapiens, UniProt P78545 1-371).
T5 sequence: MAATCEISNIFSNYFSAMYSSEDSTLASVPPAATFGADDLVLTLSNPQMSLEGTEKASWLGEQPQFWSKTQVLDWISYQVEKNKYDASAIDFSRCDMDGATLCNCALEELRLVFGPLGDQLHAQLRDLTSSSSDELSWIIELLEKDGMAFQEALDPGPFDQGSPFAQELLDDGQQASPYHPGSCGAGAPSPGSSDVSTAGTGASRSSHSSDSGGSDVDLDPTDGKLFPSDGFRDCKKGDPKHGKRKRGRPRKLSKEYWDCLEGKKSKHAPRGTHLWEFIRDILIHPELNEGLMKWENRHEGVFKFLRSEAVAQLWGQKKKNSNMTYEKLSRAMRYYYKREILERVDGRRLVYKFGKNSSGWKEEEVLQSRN
An outline of the steps: as §1

The next test concerns the target T6, ETV3L (Homo sapiens, UniProt Q6ZN32 1-361).
T6 sequence: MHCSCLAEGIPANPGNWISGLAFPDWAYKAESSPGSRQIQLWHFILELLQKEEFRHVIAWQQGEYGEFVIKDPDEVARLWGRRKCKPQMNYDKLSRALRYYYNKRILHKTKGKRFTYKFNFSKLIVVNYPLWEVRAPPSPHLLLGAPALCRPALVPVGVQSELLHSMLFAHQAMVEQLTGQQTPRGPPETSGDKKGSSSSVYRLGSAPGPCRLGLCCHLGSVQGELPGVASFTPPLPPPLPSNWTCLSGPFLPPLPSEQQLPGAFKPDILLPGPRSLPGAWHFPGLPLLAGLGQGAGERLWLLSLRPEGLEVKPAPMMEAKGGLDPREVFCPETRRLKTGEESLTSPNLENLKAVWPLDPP
Summed up: as §1

The next test deals with T7, ETS2 (Homo sapiens, UniProt P15036 1-469).
T7 sequence: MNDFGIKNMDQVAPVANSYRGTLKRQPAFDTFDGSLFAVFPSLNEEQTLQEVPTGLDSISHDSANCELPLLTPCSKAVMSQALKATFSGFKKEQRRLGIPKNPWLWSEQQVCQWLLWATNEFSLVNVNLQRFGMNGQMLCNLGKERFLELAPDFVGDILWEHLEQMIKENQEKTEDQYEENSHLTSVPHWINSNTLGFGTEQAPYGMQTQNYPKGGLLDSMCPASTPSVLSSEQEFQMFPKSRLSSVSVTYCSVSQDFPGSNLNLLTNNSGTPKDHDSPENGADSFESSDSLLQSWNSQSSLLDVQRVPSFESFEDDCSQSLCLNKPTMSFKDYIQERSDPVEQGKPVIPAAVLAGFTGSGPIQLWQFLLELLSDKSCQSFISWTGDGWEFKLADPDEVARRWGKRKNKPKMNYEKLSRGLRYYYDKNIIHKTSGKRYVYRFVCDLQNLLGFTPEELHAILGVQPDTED
An outline of the steps: as §1

A further test concerns the target T8, SPDEF (Homo sapiens, UniProt O95238 1-335).
T8 sequence: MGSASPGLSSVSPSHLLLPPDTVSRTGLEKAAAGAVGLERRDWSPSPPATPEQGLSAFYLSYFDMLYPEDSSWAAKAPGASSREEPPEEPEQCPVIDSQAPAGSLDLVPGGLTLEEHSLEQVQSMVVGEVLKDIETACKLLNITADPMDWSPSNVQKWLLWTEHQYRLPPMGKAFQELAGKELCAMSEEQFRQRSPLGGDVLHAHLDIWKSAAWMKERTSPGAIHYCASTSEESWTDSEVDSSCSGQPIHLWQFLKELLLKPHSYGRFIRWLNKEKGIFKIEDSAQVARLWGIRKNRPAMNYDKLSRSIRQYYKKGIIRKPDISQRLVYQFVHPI
An outline of the steps: as §1

A further test addresses T9, ETV7 (Homo sapiens, UniProt Q9Y603 1-341).
T9 sequence: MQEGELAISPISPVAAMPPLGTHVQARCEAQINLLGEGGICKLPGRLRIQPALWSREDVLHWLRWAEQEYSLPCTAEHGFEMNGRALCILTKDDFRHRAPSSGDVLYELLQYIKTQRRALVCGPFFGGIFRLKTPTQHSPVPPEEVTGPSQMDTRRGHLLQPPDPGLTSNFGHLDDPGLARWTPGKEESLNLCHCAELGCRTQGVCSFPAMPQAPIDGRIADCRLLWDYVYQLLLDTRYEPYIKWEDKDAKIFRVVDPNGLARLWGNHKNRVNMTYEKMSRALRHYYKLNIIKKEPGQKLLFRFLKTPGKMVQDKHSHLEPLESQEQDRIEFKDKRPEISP
Summed up:
as §1

The next test addresses T10, ELF5 (Homo sapiens, UniProt Q9UKW6-2 1-255).
T10 sequence: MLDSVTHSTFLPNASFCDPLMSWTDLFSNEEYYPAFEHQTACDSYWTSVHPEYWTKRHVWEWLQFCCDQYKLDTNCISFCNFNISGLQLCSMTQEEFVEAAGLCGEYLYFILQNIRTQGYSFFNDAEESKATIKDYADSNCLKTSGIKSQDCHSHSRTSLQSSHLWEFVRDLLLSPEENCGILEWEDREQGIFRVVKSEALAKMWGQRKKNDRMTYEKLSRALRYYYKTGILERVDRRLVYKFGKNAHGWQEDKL
Summed up:
as §1

The target in another test is ETV6 (Homo sapiens, UniProt P41212 1-452). Summed up: as §1
Sequence of ETV6 (P41212 whole entry): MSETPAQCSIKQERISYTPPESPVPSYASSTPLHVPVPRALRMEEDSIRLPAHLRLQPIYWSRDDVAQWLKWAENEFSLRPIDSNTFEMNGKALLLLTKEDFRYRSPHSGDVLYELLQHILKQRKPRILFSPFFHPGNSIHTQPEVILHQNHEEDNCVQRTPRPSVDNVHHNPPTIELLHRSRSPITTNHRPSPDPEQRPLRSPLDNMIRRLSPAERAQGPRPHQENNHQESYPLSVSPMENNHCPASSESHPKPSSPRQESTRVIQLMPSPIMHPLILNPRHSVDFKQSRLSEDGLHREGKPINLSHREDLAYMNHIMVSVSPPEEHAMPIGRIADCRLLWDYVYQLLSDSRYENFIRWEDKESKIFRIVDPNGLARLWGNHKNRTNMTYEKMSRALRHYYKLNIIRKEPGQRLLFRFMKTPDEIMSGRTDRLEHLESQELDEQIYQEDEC

Sequence of ELF4 (Q99607 whole entry): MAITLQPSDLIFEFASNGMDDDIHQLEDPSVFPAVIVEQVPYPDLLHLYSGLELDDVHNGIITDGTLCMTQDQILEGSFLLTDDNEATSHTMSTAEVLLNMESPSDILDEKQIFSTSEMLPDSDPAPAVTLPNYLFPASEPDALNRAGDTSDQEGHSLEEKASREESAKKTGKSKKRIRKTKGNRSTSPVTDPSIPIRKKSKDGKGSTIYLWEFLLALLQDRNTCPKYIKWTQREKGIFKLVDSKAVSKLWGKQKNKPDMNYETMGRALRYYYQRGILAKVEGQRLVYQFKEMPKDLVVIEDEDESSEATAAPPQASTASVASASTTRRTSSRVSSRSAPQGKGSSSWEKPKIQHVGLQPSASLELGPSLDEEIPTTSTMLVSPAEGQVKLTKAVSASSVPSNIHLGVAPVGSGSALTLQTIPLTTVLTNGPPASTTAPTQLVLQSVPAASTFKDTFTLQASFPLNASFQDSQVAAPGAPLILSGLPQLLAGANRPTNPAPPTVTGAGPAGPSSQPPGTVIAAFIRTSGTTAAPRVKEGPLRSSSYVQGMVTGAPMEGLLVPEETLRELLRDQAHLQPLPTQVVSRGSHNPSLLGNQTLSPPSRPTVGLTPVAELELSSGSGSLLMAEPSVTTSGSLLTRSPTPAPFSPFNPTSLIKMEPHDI

As for GCCATT, the binding signal with ERG was 1.01 fold enrichment (6-mer frequency, TF over GST control); with SPI1, 1.03 fold enrichment (6-mer frequency, TF over GST control); with ELF4, 1.02 fold enrichment (6-mer frequency, TF over GST control); in the test with ELK4, 1.07 fold enrichment (6-mer frequency, TF over GST control); in the test with ERF, 1.03 fold enrichment (6-mer frequency, TF over GST control).
On to GAATGC, for which the binding signal with ELF4 is 1.05 fold enrichment (6-mer frequency, TF over GST control); in the test with ETV2, 1.04 fold enrichment (6-mer frequency, TF over GST control); with ELF3, 1.06 fold enrichment (6-mer frequency, TF over GST control); in the test with ERF, 1.04 fold enrichment (6-mer frequency, TF over GST control); with ETV3L, 1.01 fold enrichment (6-mer frequency, TF over GST control); with ETS2 it was 1.05 fold enrichment (6-mer frequency, TF over GST control). Further, the binding signal was 1.04 fold enrichment (6-mer frequency, TF over GST control) with SPDEF; 1.03 fold enrichment (6-mer frequency, TF over GST control) in the test with ETV7; 1.07 fold enrichment (6-mer frequency, TF over GST control) with ELF5; 1.01 fold enrichment (6-mer frequency, TF over GST control) in the test with ETV6.
